Most compounds without a hit are left out; they make up all but 2.5% or so of the library.
Exocytosis inh = blocks lytic granule exocytosis | TALL-104 LAMP-1 surface exposure, flow cytometry; cells stimulated with thapsigargin and PMA | inhibition, % at 10 µM | 360,000 tested, 0.66% active | AID 651702;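 active = inhibition above about 55%, limit read from the data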
rCAG RNA binder = molecules binding r(CAG) RNA repeats; inhibition, % at 3 µM; 370,000 tested, 1.3% active; AID 651821; r(CAG) RNA repeat, TO-PRO-1 dye displacement fluorescence;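 active = inhibition above the plate cutoff, the mean of all test compounds on that plate plus 3 SD, cut at about 35% in these data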;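 also: 0% = DMSO alone and 100% = 100 µM mitoxantrone as full dye displacement; higher means more dye released from RNA so lower well fluorescence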
ABCB6 inh MLPCN = blocks the human ABCB6 transporter; Q9NP58; K562-ABCB6 porphyrin accumulation, flow cytometry, 1 h; stronger effect = lower value; fluorescence ratio to DMSO, % at 10 µM; 360,000 tested, 0.19% active;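 active = fluorescence ratio to DMSO below 75%, the collection mean minus 3 SD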;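 also: signal is porphyrin accumulated inside mitochondria; 100% equals median channel fluorescence of DMSO control wells; lower ratio means ABCB6 inhibition with less porphyrin fluorescence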
Target sequence (Q9NP58 whole entry, looked up): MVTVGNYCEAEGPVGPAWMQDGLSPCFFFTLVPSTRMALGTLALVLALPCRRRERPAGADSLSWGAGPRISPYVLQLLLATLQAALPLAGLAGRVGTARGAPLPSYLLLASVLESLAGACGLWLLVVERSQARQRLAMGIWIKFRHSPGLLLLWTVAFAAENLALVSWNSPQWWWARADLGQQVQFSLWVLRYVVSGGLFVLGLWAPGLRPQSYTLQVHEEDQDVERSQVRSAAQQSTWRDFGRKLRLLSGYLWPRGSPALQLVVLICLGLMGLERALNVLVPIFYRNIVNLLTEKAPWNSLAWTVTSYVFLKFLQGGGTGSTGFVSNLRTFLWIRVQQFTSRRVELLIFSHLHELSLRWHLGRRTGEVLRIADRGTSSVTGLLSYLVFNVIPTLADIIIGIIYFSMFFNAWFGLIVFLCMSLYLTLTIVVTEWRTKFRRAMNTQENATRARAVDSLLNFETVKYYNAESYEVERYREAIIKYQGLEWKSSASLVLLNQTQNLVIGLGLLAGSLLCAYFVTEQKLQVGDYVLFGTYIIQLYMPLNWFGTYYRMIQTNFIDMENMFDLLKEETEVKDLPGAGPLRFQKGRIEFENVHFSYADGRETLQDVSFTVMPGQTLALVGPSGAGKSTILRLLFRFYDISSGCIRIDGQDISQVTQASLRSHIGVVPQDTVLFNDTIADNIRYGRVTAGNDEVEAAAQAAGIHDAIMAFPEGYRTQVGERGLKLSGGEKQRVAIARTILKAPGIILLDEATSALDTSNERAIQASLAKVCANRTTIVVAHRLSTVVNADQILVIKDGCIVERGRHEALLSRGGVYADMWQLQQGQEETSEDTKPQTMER
PG9 binder = small molecules binding HIV-1 gp120 antibody PG9; 360,000 tested, 0.43% active; AID 624416; inhibition, % at 6.7 µM; TR-FRET gp120-PG9 antibody binding; in the data active = inhibition above about 8.5%
An asterisk follows results filed as active; ? = inconclusive; . = no result given.

SMILES | Exocytosis inh | rCAG RNA binder | ABCB6 inh MLPCN | PG9 binder
COc1cc2nc(NC(=O)c3ccccc3)sc(=O)c2cc1OC | 7 | 3 | 97 | 25*
O=C(Nc1nccs1)c1c(O)c2c([nH]c1=O)CCCC2 | 2 | -2 | 99 | -3
Cc1nc2ccc(NC(=O)c3cccs3)cc2c(=O)n1Cc1ccc(Cl)cc1 | 23 | 12 | 93 | -1
COc1ccc(-n2c(SCC(=O)C(C)(C)C)nc3c(sc(=S)n3-c3ccccc3)c2=O)c(OC)c1 | -19 | 11 | 98 | -2
COc1cc(C)c(C(=O)Oc2cc(C)c(C(=O)O)c(O)c2)c(O)c1 | -1 | 35* | 93 | -1
O=C(COC(=O)c1ccc2ccccc2n1)Nc1ncc(C(F)(F)F)cc1Cl | -2 | -4 | 98 | 1
CCOC(=O)N1CCN(c2ccc(S(=O)(=O)N3CCC(C)CC3)cc2[N+](=O)[O-])CC1 | 5 | 2 | 88 | -2
CCc1ccc(CNC(=O)CCCn2c(=O)c3cccn3c3cccnc32)cc1 | -3 | -2 | 96 | 2
Oc1c(Br)cc(Br)cc1C=Nc1cccc2ncccc12 | 67* | 0 | 101 | -3
COc1ccc(NC(=S)N2CCC(NC(=O)c3ccc(OC)cc3)CC2)cc1 | 0 | 1 | 74* | 0
O=[N+]([O-])c1ccc(/C=N/NC(=S)Nc2ccc(Cl)cc2Cl)s1 | 94* | 13 | 114 | -1
COc1ccc(C2=CCCCCC2)cc1OC | -16 | -1 | 96 | -1
CCn1ccnc1CN(C)C(=O)c1cc(COc2ccccc2SC)on1 | -2 | 1 | 100 | -3
CCn1c(C)c(C(=O)O)c2cc(OC)c3ccccc3c21 | -1 | 8 | 102 | -2
CC(=O)Oc1c(Br)cc(N(C(C)=O)S(=O)(=O)c2ccccc2)c2ccccc12 | 52 | 6 | 102 | -1
Cc1cc(Br)cc(C=Nc2ccc(N3CCOCC3)cc2)c1O | 74* | 1 | 98 | -3
Cc1ccc(/C=C/C(=O)Nc2ccc(S(=O)(=O)Nc3onc(C)c3C)cc2)cc1 | -5 | 68* | 100 | 0
CC1(C)CC(=O)C(=Cc2cn(CCC#N)nc2-c2ccc(Cl)cc2)C(=O)C1 | 74* | -4 | 99 | 0
Cc1ccc(F)cc1NC(=O)N1c2ccccc2NC(=O)CC1C (configuration not stated) | -5 | 3 | 96 | -1
Cc1ccc2nc(-c3ccc(NS(=O)(=O)c4ccc(F)c(F)c4)cc3)sc2c1 | 4 | 75* | 96 | -1
COc1ccc(S(=O)(=O)N2CC(C(=O)O)Oc3ccc(Cl)cc32)cc1 (configuration not stated) | 1 | 20 | 285 | -1
Cc1ccc(C(=O)N2c3ccccc3Sc3ccccc32)cc1 | -1 | 3 | 97 | 0
CCOC(=O)C1=C[C@@H](C)N(S(=O)(=O)c2ccc(C)cc2)[C@H]1c1ccccc1 | 0 | 2 | 95 | -2
Cc1c(C)c(C)c2[nH]c(-c3ccc4c(c3)OCO4)nc2c1C | 61* | . | 75 | .
Cc1ccc(N2C(=O)C(CN3CCCCC3)C2c2ccccc2)cc1 (configuration not stated) | -1 | -9 | 96 | -1
SMILES | Exocytosis inh | rCAG RNA binder | ABCB6 inh MLPCN | PG9 binder
O=Cc1cc2ccccc2nc1SCCCF | 59* | 1 | 272 | -4
Cc1ccc(N=C2NC(=O)S/C2=C\c2ccco2)cc1 | 1 | 10 | 97 | -3
COc1nccnc1NS(=O)(=O)c1ccc(N=Cc2c(C)[nH]n(-c3ccc(C)c(C)c3)c2=O)cc1 | -3 | 27 | 98 | 2
CSc1nc(C)c(C(=O)C[n+]2ccc(C)cc2)cc1C#N | 76* | 1 | 103 | -1
O=c1c2c(-c3ccccc3)csc2nc2c3ccccc3c(NCCN3CCOCC3)nn12 | 67* | 7 | 92 | 1
O=[N+]([O-])c1cnc(Sc2ccncn2)c([N+](=O)[O-])c1 | 68* | 13 | 106 | -1
CC(C)N(C(=O)N1CCN(c2ccnc3cc(Cl)ccc23)CC1)C(C)C | 11 | -11 | 92 | 0
O=c1c2c3c(sc2nc(NCCO)n1Cc1ccco1)CCCCC3 | -1 | -2 | 102 | 0
[O-][n+]1c(/C=C/c2ccccc2)ccc2ccccc21 | 87* | -2 | 95 | 0
Cc1ccc(S(=O)(=O)NNC(=O)c2sc(NS(=O)(=O)c3ccccc3)nc2C)cc1 | 5 | 22 | 86 | 0
CCN(Cc1cc(OC)c(OC)c(OC)c1)S(=O)(=O)c1ccccc1Br | . | 2 | . | -1
Cc1[nH]c2ccccc2c1C(=O)CSc1nc2cc(S(=O)(=O)N3CCCCC3)ccc2o1 | 5 | 11 | 69* | -2
CC(C)(C)c1ccc(CC(=O)N2CCC2(C)C(=O)NS(=O)(=O)c2ccccc2)cc1 (configuration not stated) | -5 | 25 | ? | -1
O=C(CN1C(=O)COc2ccc(Cl)cc21)Nc1ccccn1 | -9 | -1 | 97 | 0
CCCCCCSC1=C(C#N)C(=O)NC2(CCCCC2)S1 | 2 | 70* | 100 | 1
COc1cccc(CC(=O)O[C@@H]2CCC[C@@]3(C(=O)N(Cc4ccccc4)c4ccccc43)[C@H]2NC(=O)CCc2ccccc2)c1 | . | 9 | . | .
CCOC(=O)CCCCC(=O)c1[nH]c(=O)[nH]c1CSc1nc(-c2ccccc2)c(C#N)c(=O)[nH]1 | -1 | 56* | 99 | -2
COc1ccc(S(=O)(=O)NC(=O)C2(C)CCN2C(=O)c2cccc(F)c2)cc1 (configuration not stated) | 4 | 2 | 91 | 0
Cc1sc2ncnc(N3CCN(Cc4ccccc4)CC3)c2c1-c1ccccc1 | 63* | -2 | 96 | -1
Cc1ccc2nc3cc([N+](=O)[O-])cc([N+](=O)[O-])c3cc2c1 | 63* | 2 | 110 | 1
CCn1nc(C)cc1C(=O)Sc1cccc(Cl)c1 | 68* | 42* | 90 | -2
CN(C)S(=O)(=O)c1cccc(NC(=S)NC(=O)c2ccco2)c1 | 12 | 2 | 98 | -1
Cc1ccc(Nc2nc(N/N=C/c3c[nH]c4ccccc34)nc(N3CCOCC3)n2)cc1 | 63* | 20 | 91 | -2
O=c1c2ccccc2sn1-c1cc(S(=O)(=O)N2CCOCC2)ccc1N1CCCC1 | 8 | 4 | 96 | 0
O=c1c2ccccc2sn1-c1cc(S(=O)(=O)N2CCOCC2)ccc1N1CCOCC1 | 59* | 1 | 103 | 4
COC(=O)C1=C(C)N(Cc2ccco2)C(=O)/C1=C\c1ccc([N+](=O)[O-])cc1 | 92* | 13 | 124 | 3
Cc1cc(C)c(/C=N/NC(=O)c2nnn(-c3nonc3N)c2CN2CCC(C)CC2)c(C)c1 | 82* | 3 | 100 | -1
CCN(CC)Cc1cc(Nc2c3ccccc3nc3c4ccccc4n(C)c23)cc(CN(CC)CC)c1O | 100* | 13 | 87 | -22
COc1ccc(C2CC(=O)Oc3cc(C)c(Cl)c(C)c32)cc1 (configuration not stated) | 5 | 3 | 109 | 0

High-throughput results from PubChem.
